Results filed as inconclusive are left out. Calls of active or inactive are those of the source. Calls follow the shape of the dose curve; as a rule, active = well fitted cell-killing curve with a large enough effect; inconclusive = small, poorly fitted or top-dose-only effect, or effect the other way; inactive = no such curve, though single readings can be large or run the other way.
assay: Quantitative High-Throughput drug screen in 47 multiple myeloma cell lines against the NCATS MIPE library collection: EJM_DSMZ cell viability assay (AID 1918926; also: nearly all actives have a fitted effect of over 30% in size); details: EJM myeloma cell viability, CellTiter-Glo ATP, 48 h; series mostly up to 45.8 µM; viability, % of control: at the top concentration
Description: PI: Beverly A. Mock Ph.D.
Laboratory of Cancer Biology and Genetics,
Center for Cancer Research, National Cancer Institute,
National Institute of Health, Bethesda, Maryland
Drug resistance and disease progression are common in multiple myeloma (MM) patients, underscoring the need for new therapeutic combinations. […] We hypothesized that effective combinations would reduce MYC expression and enhance p16 activity. […] These preclinical data identify potentially useful drug combinations for evaluation in drug-resistant MM and reveal potential mechanisms of combined drug sensitivity.
Described herein is the primary MIPE qHTS used to cherrypick compounds. Validated compounds were then further tested for potential synergistic activiy.
[1] Peat TJ, Gaikwad SM, Dubois W, Gyabaah-Kessie N, Zhang S, Gorjifard S, Phyo Z, Andres M, Hughitt VK, Simpson RM, Miller MA, Girvin AT, Taylor A, Williams D, D'Antonio N, Zhang Y, Rajagopalan A, Flietner E, Wilson K, Zhang X, Shinn P, Klumpp-Thomas C, McKnight C, Itkin Z, Chen L, Kazandijian D, Zhang J, Michalowski AM, Simmons JK, Keats J, Thomas CJ, Mock BA. Drug combinations identified by high-throughput screening promote cell cycle transition and upregulate Smad pathways in myeloma. Cancer Lett. 2023 Aug 1;568:216284. doi: 10.1016/j.canlet.2023.216284. Epub 2023 Jun 24. PMID: 37356470; PMCID: PMC10408729.
SEQUENCE No. (e.g., 1, 2, 3, etc.); […] (e.g., Cells, Incubation, Reagent, etc.); VALUE and DESCRIPTION.
1; Cells; 5 uL; white, solid bottom 1536-well Greiner assay plate.
2; Compounds; 23 nL; Kalypsis pin tool (Wako USA) equipped with a 1536-well pin head to transfer to the assay plates.
3; Incubation; 48 hours; 37C incubation.
4; Reagent;5uL; CellTiter Glo (Promega).
5; Detector; 425V; Luminescence; Viewlux PerkinElmer.
NOTES (numbers refer to Sequence numbers above)
1. The cell-based screening methods employed in this study were like those previously published. Briefly, the corresponding myeloma cell lines were screened in 1,536-well plates with 500 cells, 5-uL per well for inhibition of cell viability (assessed by measuring ATP levels with CellTiterGlo).
2. NCATS MIPE 4.0 library of approved and investigational drugs were added using the Kalypsis pin tool. Wells treated with DMSO only for 100% viability and media only wells for 0% viability were used as controls.
3. The assay plates were covered and incubated for 48 hours in a 37C, 5% CO2 incubator with controlled humidity.
4. After 48 hours, CellTilter-GloTM luminescent substrate mix (Promega) reagent was added to the assay plate and plates we incubated for 5 min at room temperature.
5. Signal was measured as median relative luminescence units on a ViewLux (PerkinElmer) multiplate reader.
[1] Heske CM, Davis MI, Baumgart JT, Wilson K, Gormally MV, Chen L, Zhang X, Ceribelli M, Duveau DY, Guha R, Ferrer M, Arnaldez FI, Ji J, Tran HL, Zhang Y, Mendoza A, Helman LJ, Thomas CJ. Matrix Screen Identifies Synergistic Combination of PARP Inhibitors and Nicotinamide Phosphoribosyltransferase (NAMPT) Inhibitors in Ewing Sarcoma. Clin Cancer Res. 2017 Dec 1;23(23):7301-7311. doi: 10.1158/1078-0432.CCR-17-1121. Epub 2017 Sep 12. PMID: 28899971; PMCID: PMC6636827.
Potency is read from the fitted curve at half-maximal effect.

Q: Which “viability, % of control” value does the source give for `O=C(N[C@H]1CN2CCC1CC2)c1ccc(Cl)cc1` here?
A: 102% (inactive)

Q: With `CCOC(=O)c1c(C(C#N)=CN)c2ccc(Cl)c(Cl)c2n1C` as the compound, how does the “viability, % of control” value read?
A: 92.8% (inactive)

Q: With `NC1CC1c1ccccc1` (stereo not given) as the compound, how does the “viability, % of control” value read?
A: 119% (inactive)

Q: Which “viability, % of control” value does the source give for `COc1cc2cc(c1Cl)N(C)C(=O)C[C@H](OC(=O)C(C)C)[C@]1(C)O[C@H]1[C@H](C)[C@@H]1C[C@@](O)(NC(=O)O1)[C@H](OC)C=CC=C(C)C2` here?
A: 24.4% (inactive)

Q: For `C[C@@H]1CC[C@H]2[C@@H](C)C(=O)O[C@@H]3O[C@@]4(C)CC[C@H]1[C@]32OO4`, which “viability, % of control” value is on record?
A: 80.6% (inactive)

Q: For `COc1ccc(N(C(=O)Oc2c(C)cccc2C)c2ccnc(Nc3ccc(N4CCN(C)CC4)cc3)n2)c(OC)c1`, which Potency is on record?
A: 0.743 µM (active)

Q: For `CC(C)[C@]12O[C@@H]1[C@@H]1O[C@]13[C@]1(O[C@H]1C[C@@H]1C4=C(CC[C@@]13C)C(=O)OC4)[C@H]2O`, which “viability, % of control” value is on record?
A: 13.5% (inactive)

Q: With `CN[C@@H]1Cc2cccc3[nH]c(=O)n(c23)C1` as the compound, how does the “viability, % of control” value read?
A: 91.6% (inactive)

Q: With `c1ccc2c(CN3CCNCC3)cccc2c1` as the compound, how does the “viability, % of control” value read?
A: 113% (inactive)

Q: Which “viability, % of control” value does the source give for `CCN1C[C@]2(OC(=O)c3ccccc3NC(C)=O)CC[C@H](OC)[C@@]34[C@H]5CC6[C@@H](OC)C[C@](O)(C(C[C@@H]23)[C@@H]14)[C@@]5(O)[C@@H]6OC` here?
A: 98.8% (inactive)

Q: With `CC(C)N[C@@H]1CCn2c(=O)[nH]c3cccc(c32)[C@@H]1O` as the compound, how does the Potency read?
A: 14.8 µM (active)

Q: For `CC(=O)N(C)c1cccc(-c2ccnc3c(C(=O)c4cccs4)cnn23)c1`, which “viability, % of control” value is on record?
A: 101% (inactive)

Q: With `O=c1[nH]c2ccccc2n1C1CCN(Cc2ccc(-c3[nH]c4cc5ncnc5cc4nc3-c3ccccc3)cc2)CC1` as the compound, how does the Potency read?
A: 20.9 µM (active)

Q: Which Potency does the source give for `C[C@@]12OC(=O)[C@]1([C@@H](O)[C@@H]1C=CCCC1)NC(=O)[C@H]2CCCl` here?
A: 0.0187 µM (active)

Q: With `CCN1CCN(C(=O)Cc2ccc(Nc3ncc(F)c(Nc4ccc(C(=O)Nc5ccccc5Cl)cc4)n3)cc2)CC1` as the compound, how does the Potency read?
A: 8.33 µM (active)

Q: With `C[C@H]([C@H](O)CCC(C)(C)O)[C@H]1CC[C@@]2(O)C3=CC(=O)[C@@H]4C[C@@H](O)[C@@H](O)C[C@]4(C)[C@@H]3CC[C@]12C` as the compound, how does the “viability, % of control” value read?
A: 92.7% (inactive)

Q: Which Potency does the source give for `CC(C)(C)c1cc(C=C(C#N)C#N)cc(Br)c1O` here?
A: 23.5 µM (active)

Q: Which “viability, % of control” value does the source give for `CC(C)N(CCNC(=O)CN1CCCC1=O)C(C)C` here?
A: 107% (inactive)

Q: Which Potency does the source give for `CC1=C(O)C(=O)C=C2C1=CC=C1[C@@]2(C)CC[C@@]2(C)[C@@H]3C[C@](C)(C(=O)O)CC[C@]3(C)CC[C@]12C` here?
A: 0.743 µM (active)

Q: Which “viability, % of control” value does the source give for `CCN(CC)C(=O)c1ccc(C2=CC3(CCNCC3)Oc3cccc(O)c32)cc1` here?
A: 94.4% (inactive)

Q: With `Cc1ccccc1-n1c(Cn2ncc3c(N)ncnc32)nc2cccc(C)c2c1=O` as the compound, how does the Potency read?
A: 16.6 µM (active)

Q: Which “viability, % of control” value does the source give for `O=C1CCC[C@@H]2[C@H]3CCCN4CCC[C@@H](CN12)[C@@H]34` here?
A: 91.7% (inactive)

Q: For `CC(O)=C(C#N)C(=O)Nc1cc(Br)ccc1Br`, which Potency is on record?
A: 7.43 µM (active)

Q: With `CC(C)[C@H]1C(=O)N[C@H](CO)Cc2c[nH]c3cccc(c23)N1C` as the compound, how does the “viability, % of control” value read?
A: 106% (inactive)

Q: With `O=[N+]([O-])c1ncc[nH]1` as the compound, how does the “viability, % of control” value read?
A: 86.8% (inactive)

Q: For `C=CCON=C(C[C@H]1O[C@@H]2O[C@]3(C)CC[C@@H]4[C@H](C)CC[C@@H]([C@H]1C)[C@@]24OO3)[C@H]1O[C@@H]2O[C@]3(C)CC[C@H]4[C@H](C)CC[C@@H]([C@@H]1C)[C@@]24OO3`, which Potency is on record?
A: 0.148 µM (active)

Q: Which Potency does the source give for `COC1=CC(C)=C[C@@H](C)[C@@H](O)[C@@H](C)CC(C)=CC=C[C@H](OC)[C@H]([C@@H](C)[C@@H](O)[C@H](C)[C@@]2(O)C[C@@H](O)[C@H](C)[C@@H](C(C)C)O2)OC1=O` here?
A: 18.7 µM (active)

Q: With `NC1=NC(=O)N2CC12` (stereo not given) as the compound, how does the “viability, % of control” value read?
A: 91.3% (inactive)

Q: Which Potency does the source give for `O=C(Nc1ccncc1)C(=O)c1cn(Cc2ccc(Cl)cc2)c2ccccc12` here?
A: 3.72 µM (active)

Q: With `COc1ccc2c(c1)CN(C)CC2c1ccc(Cl)c(Cl)c1` (stereo not given) as the compound, how does the Potency read?
A: 18.7 µM (active)

Q: Which “viability, % of control” value does the source give for `C1=C2CCCN[C@H]2[C@@H]2C[C@H]1[C@@H]1CCCCN1C2` here?
A: 92.7% (inactive)

Q: With `C[C@@H]1O[C@@H](O[C@@H]2C=C3CC[C@@H]4[C@@H](CC[C@]5(C)[C@H](c6ccc(=O)oc6)CC[C@@]45O)[C@@]3(C)CC2)[C@H](O)[C@H](O)[C@H]1O` as the compound, how does the Potency read?
A: 0.0209 µM (active)

Q: For `O=S(=O)(F)Cc1ccccc1`, which “viability, % of control” value is on record?
A: 102% (inactive)

Q: For `CC(=O)OCC1=C(C(=O)O)N2C(=O)[C@@H](N)[C@@H]2SC1`, which “viability, % of control” value is on record?
A: 81.7% (inactive)

Q: Which Potency does the source give for `C[C@@H]1CC[C@@]2(OC1)O[C@H]1C[C@H]3[C@@H]4CC=C5C[C@@H](O[C@@H]6O[C@H](CO)[C@@H](O[C@@H]7O[C@@H](C)[C@H](O)[C@@H](O)[C@@H]7O)[C@H](O)[C@@H]6O[C@@H]6O[C@@H](C)[C@H](O)[C@@H](O)[C@@H]6O)CC[C@]5(C)[C@@H]4CC[C@]3(C)[C@@H]1[C@H]2C` here?
A: 2.64 µM (active)

Q: For `CC(C)(O)C=CC(=O)[C@](C)(O)[C@H]1[C@H](O)C[C@]2(C)[C@@H]3CC=C4[C@@H](C=C(O)C(=O)C4(C)C)[C@]3(C)C(=O)C[C@@]12C`, which Potency is on record?
A: 0.0083 µM (active)

Q: With `CN(C)[C@@H]1C(=O)C(C(N)=O)=C(O)[C@@]2(O)C(=O)C3=C(O)c4c(O)cccc4[C@@](C)(O)[C@H]3[C@H](O)[C@@H]12` as the compound, how does the “viability, % of control” value read?
A: 82.8% (inactive)

Q: With `COc1ccc2c(c1)[C@]13CCCCC1C(C2)N(C)CC3` (stereo not given in full) as the compound, how does the “viability, % of control” value read?
A: 108% (inactive)

Q: For `CC[C@@H](C(N)=O)N1CCCC1=O`, which “viability, % of control” value is on record?
A: 100% (inactive)

Q: Which “viability, % of control” value does the source give for `COc1ccc(CC2NCCc3cc(OC)c(OC)cc32)cc1OC` (stereo not given) here?
A: 71% (inactive)
